Drawing on PubChem BioAssay, this text covers fold change, cell count and z-score for 18 molecules.

Assay [1] can be described thus: sensitizers of A549 cells to miR-34 induction, primary screen, imaging, A549 dox-inducible miR-34, nuclei and caspase counts (AID 1347080). Conditions: A549 miR-34 inducible, Hoechst nuclei count, 48 h.
Assay [2] in a line: survival rescue of mitochondrial mutant cells in low glucose, primary screen, MELAS cybrids, Rieske KO mouse fibroblasts, CellTiter-Glo (AID 1508586;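 active means mean z-score across replicates of 1.96 or higher in either the MELAS or the Rieske mutant cell line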;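 further: z relative to plate mean and SD of compound and empty wells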).
[3] abbreviates: stronger effect = lower value, cell number ratio, induced over uninduced.
The mark [4] stands for this setting: measured here: relative caspase fold change +Dox/-Dox.
Setting [5] is: measured here: total cells with miR-34 induction, stronger effect = lower value.
[6] abbreviates: measured here: total cells without miR-34 induction.
The mark [7] stands for this setting: MELAS cybrid survival, CellTiter-Glo 48 h, stronger effect = higher value.
Setting [8] is: Rieske KO mouse fibroblast survival, CellTiter-Glo 72 h.

The source made the active and inactive calls.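 How the source made its calls, unless noted: active means compounds whose cell count with miR-34 switched on is under 0.7 times the count with it off; inactive means the rest.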
Further: test concentration not given here.

As to `Cc1cn(C2OC(CO)C(O)C2F)c(=O)[nH]c1=O` (stereo not drawn), the results for the fold change in assay [1] (setting [3]) and in assay [1] (setting [4]) were 0.93 (inactive) and 0.942, respectively. The results for the cell count in assay [1] (setting [5]) and in assay [1] (setting [6]) were 9750 and 10500, respectively. For the same molecule, the z-score is -0.347 (inactive) in assay [2] (setting [7]) and 0.612 in assay [2] (setting [8]).

As to `O=C(C=CC=Cc1ccc2c(c1)OCO2)N1CCCCC1`, the fold change in assay [1] (setting [3]) is 1 (inactive); in assay [1] (setting [4]), 0.989. The cell count in assay [1] (setting [5]) and in assay [1] (setting [6]) was 9240 throughout. Moreover, the results for the z-score in assay [2] (setting [7]) and in assay [2] (setting [8]) were -0.417 (inactive) and 0.823, respectively.

For the molecule `O=C1NC(=O)C(=Cc2ccc(-c3ccc(F)cc3)o2)S1`, the fold change in assay [1] (setting [3]) is 0.882 (inactive); in assay [1] (setting [4]), 0.688. Moreover, the results for the cell count in assay [1] (setting [5]) and in assay [1] (setting [6]) were 8240 and 9340, respectively. Further, the z-score is -0.386 (inactive) in assay [2] (setting [7]) and 0.141 in assay [2] (setting [8]).

With `COC(=O)CCSCc1ccc(-c2onc(C)c2NC(=O)OC(C)c2ccccc2Cl)cc1` (stereo not drawn), the fold change in assay [1] (setting [3]) is 0.847 (inactive); in assay [1] (setting [4]), 0.706. In addition, the cell count in assay [1] (setting [5]) turned out to be 6550; in assay [1] (setting [6]), 7730. In addition, the z-score is -0.226 (inactive) in assay [2] (setting [7]) and -0.128 in assay [2] (setting [8]).

For `CC(C)Oc1ccc(-c2cnc3c(-c4ccnc5ccccc45)cnn3c2)cc1`, the fold change is 0.806 (inactive) in assay [1] (setting [3]) and 0.45 in assay [1] (setting [4]). The cell count was 5470 in assay [1] (setting [5]) and 6780 in assay [1] (setting [6]). The figures for the z-score in assay [2] (setting [7]) and in assay [2] (setting [8]) were -0.164 (inactive) and 0.555, respectively.

For the molecule `O=C(NN=Cc1ccc([N+](=O)[O-])o1)c1ccc(O)cc1`, the values for the fold change in assay [1] (setting [3]) and in assay [1] (setting [4]) were 1.02 (inactive) and 0.454, respectively. Further, the results for the cell count in assay [1] (setting [5]) and in assay [1] (setting [6]) were 8470 and 8320, respectively. Further, the values for the z-score in assay [2] (setting [7]) and in assay [2] (setting [8]) were -0.586 (inactive) and -0.436, respectively.

As to `CNC(=O)C(Cc1c[nH]c2ccccc12)NC(=O)C(CC(=O)NO)CC(C)C` (stereo not drawn), the figures for the fold change in assay [1] (setting [3]) and in assay [1] (setting [4]) were 0.883 (inactive) and 0.261, respectively. The cell count in assay [1] (setting [5]) came out at 7640; in assay [1] (setting [6]), 8650. The figures for the z-score in assay [2] (setting [7]) and in assay [2] (setting [8]) were 0.112 (inactive) and 0.643, respectively.

On to `Cc1ccc(CNc2ncnc3ccc(-c4ccc(CO)o4)cc23)o1`, for which the fold change was 0.916 (inactive) in assay [1] (setting [3]) and 0.52 in assay [1] (setting [4]). In addition, the cell count was 7510 in assay [1] (setting [5]) and 8210 in assay [1] (setting [6]). Moreover, the z-score in assay [2] (setting [7]) was -0.414 (inactive); in assay [2] (setting [8]) it was 0.153.

Take `CC(C)(C)OC(=O)NC1CCCCCC=CC2C[C@@]2(C(=O)NS(=O)(=O)C2CC2)NC(=O)C2CC(OC(=O)N3Cc4cccc(F)c4C3)CN2C1=O` (stereo partly drawn): the fold change in assay [1] (setting [3]) was 0.897 (inactive); in assay [1] (setting [4]), 1.55. The cell count was found to be 6840 in assay [1] (setting [5]) and 7630 in assay [1] (setting [6]). For the same molecule, the z-score in assay [2] (setting [7]) was -0.451 (inactive); in assay [2] (setting [8]), 0.469.

Consider `NC(Cc1c[nH]c2ccc(O)cc12)C(=O)O` (stereo not drawn), for which the results for the fold change in assay [1] (setting [3]) and in assay [1] (setting [4]) were 0.876 (inactive) and 0.739, respectively. In addition, the cell count in assay [1] (setting [5]) worked out at 8790; in assay [1] (setting [6]) it was 10000. Further, the z-score in assay [2] (setting [7]) was -0.256 (inactive); in assay [2] (setting [8]), 0.553.

`O=C(CCCCCCC(=O)Nc1ccc(C2OC(CSc3nc(-c4ccccc4)c(-c4ccccc4)o3)CC(c3ccc(CO)cc3)O2)cc1)NO` (stereo not drawn): the fold change in assay [1] (setting [3]) is 0.92 (inactive); in assay [1] (setting [4]) it was 0.644. In addition, the results for the cell count in assay [1] (setting [5]) and in assay [1] (setting [6]) were 6200 and 6750, respectively. For the same molecule, the z-score is -0.366 (inactive) in assay [2] (setting [7]) and 1.07 in assay [2] (setting [8]).

For `COc1cc2c(cc1-c1c(C)noc1C)ncc1[nH]c(=O)n(C(C)c3ccccn3)c12` (stereo not drawn), the fold change in assay [1] (setting [3]) was 0.947 (inactive); in assay [1] (setting [4]), 0.831. Moreover, the cell count in assay [1] (setting [5]) worked out at 7600; in assay [1] (setting [6]), 8030. The z-score in assay [2] (setting [7]) was 0.365 (inactive); in assay [2] (setting [8]), -1.83.

Regarding `O=C(Nc1ccccc1Br)NC1CCN(c2ccc(C(F)(F)F)cn2)C1` (stereo not drawn), the fold change was 0.944 (inactive) in assay [1] (setting [3]) and 0.559 in assay [1] (setting [4]). The cell count was 9350 in assay [1] (setting [5]) and 9910 in assay [1] (setting [6]). Moreover, the z-score is -0.215 (inactive) in assay [2] (setting [7]) and 0.944 in assay [2] (setting [8]).

In the case of `OCC1OC(OCCc2ccc(O)cc2)C(O)C(O)C1O` (stereo not drawn), the results for the fold change in assay [1] (setting [3]) and in assay [1] (setting [4]) were 0.962 (inactive) and 0.762, respectively. In addition, the cell count in assay [1] (setting [5]) amounted to 10000; in assay [1] (setting [6]), 10400. Also, the z-score in assay [2] (setting [7]) was -0.35 (inactive); in assay [2] (setting [8]), 0.467.

Take `CN1CC[C@H](c2c(O)cc(O)c3c(=O)cc(-c4ccccc4Cl)oc23)C(O)C1` (stereo partly drawn): the fold change in assay [1] (setting [3]) was 0.938 (inactive); in assay [1] (setting [4]) it was 1.82. Also, the cell count was 1600 in assay [1] (setting [5]) and 1700 in assay [1] (setting [6]). For the same molecule, the z-score in assay [2] (setting [7]) is 3.42 (active); in assay [2] (setting [8]), -0.841.

Turning to `C#C[C@@]1(O)CC[C@H]2[C@@H]3CCC4=CC(=O)CC[C@@H]4[C@@H]3CC[C@@]21CC`, the fold change in assay [1] (setting [3]) was 0.929 (inactive); in assay [1] (setting [4]) it was 0.428. The cell count came out at 7310 in assay [1] (setting [5]) and 7880 in assay [1] (setting [6]). The z-score in assay [2] (setting [7]) was -0.214 (inactive); in assay [2] (setting [8]), 0.0474.

Turning to `C=C1CC[C@H]2[C@@](C)(CCC(O)[C@@]2(C)CO)C1CC=C1C(=O)OCC1O` (stereo partly drawn), the fold change in assay [1] (setting [3]) is 0.97 (inactive); in assay [1] (setting [4]) it was 0.896. The cell count in assay [1] (setting [5]) is 6090; in assay [1] (setting [6]), 6280. In addition, the values for the z-score in assay [2] (setting [7]) and in assay [2] (setting [8]) were -0.657 (inactive) and -0.629, respectively.

For `CCn1c(N)c(C(=O)NC)c(=O)c2ccc(C#C[C@@](C)(O)COC)nc21`, the fold change is 0.913 (inactive) in assay [1] (setting [3]) and 0.578 in assay [1] (setting [4]). In addition, the figures for the cell count in assay [1] (setting [5]) and in assay [1] (setting [6]) were 6630 and 7260, respectively. The z-score was -0.356 (inactive) in assay [2] (setting [7]) and -0.157 in assay [2] (setting [8]).
